Here are results for 18 molecules from PubChem BioAssay (NCATS).

Results filed as inconclusive are left out. Active and inactive are the calls of the source. Calls follow the shape of the dose curve; as a rule, active = well fitted inhibition curve with a large enough effect; inconclusive = small, poorly fitted or top-dose-only effect; inactive = flat fitted curve, though single readings scatter.

Common to all, as to experiment: qHTS profiling for inhibitors of Plasmodium falciparum proliferation (AID 504749); also: nearly all actives have a fitted effect of over 60% in size
Common to all, as to details: P. falciparum in erythrocytes, SYBR Green DNA, 72 h; series mostly up to 28.7 µM

One test concerns CP256. The gist of the method: (§1)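 Each compound contacts P. falciparum-infected red blood cells for 72 h at 37 C; lysis buffer (Tris, EDTA, saponin, Triton X, SYBR Green I) is added and fluorescence measured next morning; values normalized to controls.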
The subject of another test is CP260. The gist of the method: as §1
The subject of the next test is CP262. The gist of the method: as §1
The subject of another test is CP265. The essentials: as §1
The subject of another test is CP268. The essentials: as §1
In another test the test system is CP269. The essentials:
as §1

In a further test the test system is CP286. The essentials:
as §1

The next test concerns CP291. The gist of the method:
as §1

In another test the test system is CP297. The gist of the method: as §1
A further test concerns CP266. The essentials: as §1
Potency is read from the fitted curve at half-maximal effect.

Take `CC1=C(/C=C/C(C)=C/C=C/C(C)=C/C(=O)Oc2c(C)c(C)c3c(c2C)CC[C@@](C)(CCC[C@H](C)CCC[C@H](C)CCCC(C)C)O3)C(C)(C)CCC1`: the Potency result in the test with CP256, in the test with CP260, with CP262, in the test on CP265, in the test on CP268 and in the test with CP269 was “inactive” in each case. Further, the Potency result in the test on CP286, in the test on CP291 and in the test with CP297 was “inactive” each time.

In the case of `Cn1cc(NC(=O)c2cc(NC(=O)c3cc(NC=O)cn3C)cn2C)cc1C(=O)NCCC(=N)N`, the Potency with CP256 is 11.2 µM (active); in the test with CP260 it was 12.6 µM (active); in the test with CP265 it was 11.2 µM (active); with CP268 it was 9.53 µM (active); in the test on CP269 it was 7.57 µM (active); in the test with CP286, 3.98 µM (active). Besides, in the test on CP291, the Potency was 9.53 µM (active).

Regarding `C[Si](C)(C)O[Si](C)(C)C`, the Potency result in the test with CP256, with CP260, in the test with CP265, with CP268, in the test with CP269 and with CP286 was “inactive” each time. Besides, the Potency result in the test with CP291 and in the test on CP297 was “inactive” in each case.

As to `CCc1ncnc2cc(OC)c(OC)cc12`, the Potency entry with CP256, in the test with CP262, with CP265, in the test with CP266, with CP268 and with CP269 was “inactive” in each case. Moreover, the Potency entry in the test on CP286, in the test with CP291 and with CP297 was “inactive” in each case.

With `CCCOc1cc(N)ccc1C(=O)OCCN(CC)CC`, the Potency entry in the test with CP260, in the test with CP262, in the test on CP265, in the test with CP266, in the test with CP268 and with CP286 was “inactive” each time. The Potency result in the test with CP291 is “inactive”.

In the case of `O=C(OCc1ccccc1)c1cccnc1`, the Potency result in the test on CP262, in the test with CP265, with CP266, in the test on CP268, in the test on CP269 and in the test on CP291 was “inactive” each time. The Potency entry with CP297 is “inactive”.

With `C[C@]12CCC(=O)C[C@@H]1CC[C@@H]1[C@@H]2CC[C@]2(C)C=CC[C@@H]12`, the Potency entry with CP256, with CP262, with CP265, with CP266, in the test on CP268 and in the test on CP269 was “inactive” throughout. The Potency entry in the test on CP291 and with CP297 was “inactive” each time.

`CCN(CC)CCC(=O)N1c2ccccc2Sc2ccc(C(F)(F)F)cc21`: the Potency result in the test with CP260, with CP262, with CP265, in the test with CP266, in the test with CP268 and in the test on CP269 was “inactive” in each case. Besides, the Potency result in the test on CP286 and with CP297 was “inactive” each time.

Regarding `CC(CN(C)C)CN1c2ccccc2Sc2ccc(C(F)(F)F)cc21` (configuration not stated), the Potency entry in the test with CP266 was “inactive”. In addition, the Potency with CP286 was 11.2 µM (active).

In the case of `C#C[C@]1(O)CC[C@@H]2[C@H]3CCC4=CC(=O)CC[C@H]4[C@H]3C(=C)C[C@@]21CC`, the Potency result in the test with CP260, in the test on CP262, in the test with CP265 and in the test on CP286 was “inactive” throughout. For the same molecule, the Potency with CP266 is 0.301 µM (active); with CP268 it was 0.426 µM (active); in the test on CP269, 0.536 µM (active); with CP291 it was 0.426 µM (active); in the test on CP297, 0.536 µM (active).

`CC(=O)Nc1ccc(NC(=S)NC(=O)c2ccc(C(C)(C)C)cc2)cc1`: the Potency entry with CP256, with CP262, with CP266, in the test on CP268, in the test with CP269 and in the test on CP291 was “inactive” in each case. Further, the Potency result in the test on CP297 is “inactive”.

For the molecule `Cc1ncc(C[n+]2csc(CCO)c2C)c(N)n1`, the Potency result in the test on CP260, in the test on CP262, in the test with CP265, in the test with CP266, in the test with CP268 and with CP269 was “inactive” each time. For the same molecule, the Potency entry in the test on CP286, with CP291 and in the test on CP297 was “inactive” throughout.

Regarding `CC(=O)c1ccc2c(c1)N(CCCN1CCN(CCO)CC1)c1ccccc1S2`, the Potency was 8.91 µM (active) in the test with CP256; 11.2 µM (active) in the test on CP265; 12 µM (active) with CP268; 10.7 µM (active) with CP269; 8.91 µM (active) in the test on CP286.

As for `Cn1c(=O)c2c(ncn2CCOC(=O)C(C)(C)Oc2ccc(Cl)cc2)n(C)c1=O`, the Potency entry in the test with CP260, in the test on CP262, in the test on CP266, with CP268, with CP269 and in the test on CP286 was “inactive” each time. In addition, the Potency result with CP291 and in the test with CP297 was “inactive” throughout.

As for `Oc1cccc(O)c1O`, the Potency entry with CP256 and in the test with CP266 was “inactive” throughout.

Regarding `CCOC(=O)Cc1ccc(-c2ccccc2)cc1`, the Potency entry with CP260, in the test with CP262, in the test with CP266, in the test with CP268, in the test with CP269 and with CP286 was “inactive” in each case. For the same molecule, the Potency entry in the test on CP291 was “inactive”. Besides, the Potency in the test on CP265 is 0.0006 µM (active).

In the case of `CNC(=O)[C@H](Cc1c[nH]c2ccccc12)NC(=O)[C@@H](CC(=O)NO)CC(C)C`, the Potency entry in the test with CP291 is “inactive”.

On to `Cc1cc(-c2ccc(N=Nc3c(S(=O)(=O)O)cc4cc(S(=O)(=O)O)cc(N)c4c3O)c(C)c2)ccc1N=Nc1c(S(=O)(=O)O)cc2cc(S(=O)(=O)O)cc(N)c2c1O`, for which the Potency entry in the test with CP256, in the test with CP262, in the test on CP265, with CP266, with CP269 and in the test on CP286 was “inactive” each time. Further, the Potency result with CP291 and in the test on CP297 was “inactive” throughout.
